Data published in PubChem BioAssay.
The source made the active and inactive calls. Unless noted, no rule for the calls is given here.

What was measured:
[1] = HepG2 liver cancer cell viability effects, profiling panel, resazurin fluorescence, 24 h, PK04 Diversity Set (AID 1172); details: higher = more signal
[2] = basal S. cerevisiae growth modulation, no modifier, primary screen, OD600, strain BY4716, 24 h, basal condition (AID 1173); details: OD600, 24 h, higher = more signal, called active from +8 up or from −8 down
[3] = MM1S myeloma cell viability, profiling panel, resazurin fluorescence, basal, 24 h, PK04 Diversity Set (AID 1174); details: higher = more signal, called active from +8 up or from −8 down;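 also: MM1S multiple myeloma cell line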
[4] = molecular target: Dihydroorotate dehydrogenase (quinone), mitochondrial (Plasmodium falciparum (isolate 3D7)) (UniProt Q08210); assay: PfDHODH enzyme inhibitors, primary screen, biochemical, C-terminal His tag, absorbance 600 nm (AID 1175); details: DCIP absorbance 600 nm, higher = more signal, called active from +8 up or from −8 down;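 also: recombinant parasite enzyme with a five histidine tag at its C terminus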
Sequence of Dihydroorotate dehydrogenase (quinone), mitochondrial (Plasmodium falciparum (isolate 3D7)) (Q08210 whole entry, looked up): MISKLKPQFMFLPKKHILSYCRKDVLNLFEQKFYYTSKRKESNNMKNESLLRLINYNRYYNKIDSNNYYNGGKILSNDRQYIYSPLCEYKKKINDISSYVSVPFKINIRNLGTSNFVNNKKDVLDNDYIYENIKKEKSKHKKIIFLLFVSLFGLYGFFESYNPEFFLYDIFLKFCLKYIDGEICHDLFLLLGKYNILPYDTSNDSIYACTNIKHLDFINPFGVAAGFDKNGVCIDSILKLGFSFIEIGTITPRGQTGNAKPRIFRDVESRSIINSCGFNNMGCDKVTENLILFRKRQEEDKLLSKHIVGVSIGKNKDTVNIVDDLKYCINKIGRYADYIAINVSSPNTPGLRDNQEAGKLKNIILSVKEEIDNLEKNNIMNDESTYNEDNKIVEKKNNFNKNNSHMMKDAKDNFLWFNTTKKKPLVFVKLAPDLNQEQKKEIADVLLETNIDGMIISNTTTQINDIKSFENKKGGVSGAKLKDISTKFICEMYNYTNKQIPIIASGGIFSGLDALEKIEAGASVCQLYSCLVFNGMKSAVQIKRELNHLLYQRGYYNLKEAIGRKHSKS

[5] = P. aeruginosa biofilm formation inhibitors, primary screen, strain PAO1, LB-PBS medium, absorbance 600 nm (AID 1176); details: P. aeruginosa PAO1 growth/biofilm, A600, 12 h; higher = more signal
[6] = S. cerevisiae RM11-1a growth modifiers, primary screen, strain RM11-1a, OD600, basal, 24 h (AID 1177); details: OD600, 24 h, higher = more signal, called active from +8 up or from −8 down;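 also: cultures grown under basal conditions with no added stressor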
[7] = E. coli acrAB mutant growth effects, primary screen, E. coli filamentation inducers, strain DRC39, OD650, 24 h (AID 1178); details: higher = more signal, called active from +8 up or from −8 down;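 also: growth measured as culture turbidity by optical density at 650 nm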
[8] = E. coli acrAB mutant growth effects, primary screen, E. coli filamentation inducers, strain DRC39, OD650, 48 h (AID 1179);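 also: screen aims at cell division blockers that make cells filament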; details: E. coli DRC39 delta-acrAB growth, higher = more signal, called active from +8 up or from −8 down
[9] = RPMI8226 myeloma cell viability, profiling panel, resazurin fluorescence, basal, 24 h, PK04 Diversity Set (AID 1180); details: higher = more signal;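 also: RPMI8826 multiple myeloma cell line at 5000 cells per well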
[10] = molecular target: E3 ubiquitin-protein ligase XIAP (Homo sapiens) (UniProt P98170); assay: XIAP binders, primary screen, biophysical, small-molecule microarray, fluorescence 635 nm (AID 1181); details: small-molecule microarray binding, higher = more signal;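 also: score merges 667 nm emission and signal to noise over triplicate slides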
Sequence of E3 ubiquitin-protein ligase XIAP (Homo sapiens) (P98170 whole entry, looked up): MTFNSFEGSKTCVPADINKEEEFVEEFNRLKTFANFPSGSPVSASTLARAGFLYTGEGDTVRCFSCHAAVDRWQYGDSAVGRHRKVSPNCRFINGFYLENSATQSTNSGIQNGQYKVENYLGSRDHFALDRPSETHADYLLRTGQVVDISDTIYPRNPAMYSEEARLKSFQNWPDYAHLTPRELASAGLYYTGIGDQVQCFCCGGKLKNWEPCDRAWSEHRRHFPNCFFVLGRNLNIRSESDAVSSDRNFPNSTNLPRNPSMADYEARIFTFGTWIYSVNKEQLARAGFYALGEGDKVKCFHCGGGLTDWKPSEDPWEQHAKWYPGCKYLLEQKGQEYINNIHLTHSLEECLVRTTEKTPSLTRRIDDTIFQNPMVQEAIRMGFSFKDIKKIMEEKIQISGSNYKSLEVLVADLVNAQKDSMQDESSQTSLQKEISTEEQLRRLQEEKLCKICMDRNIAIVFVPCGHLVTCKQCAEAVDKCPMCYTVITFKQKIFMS

[11] = tested on: XIP peptide (Xip251-270) binding; assay: small-molecule binders of XIP peptide, primary screen, biochemical, small-molecule microarray, fluorescence 635/667 nm, 0.1 µg/mL protein (AID 1182); details: fluorescent protein binding, 635 nm, higher = more signal, called active from +8 up or from −8 down
XIP peptide (Xip251-270) = assay: small-molecule binders of XIP peptide, primary screen, biochemical, small-molecule microarray, fluorescence 635/667 nm, 0.5 µg/mL protein (AID 1183); details: small-molecule microarray binding, fluorescence 635 nm; higher = more signal
[12] = Plasmodium falciparum growth inhibition, primary screen, strain 3D7, DAPI fluorescence, 100 nL (AID 1184);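 also: parasites grown inside human red blood cells in medium with human serum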; details: P. falciparum 3D7 growth, 3 d, higher = more signal
[13] = molecular target: Homeobox protein Hox-A13 (Mus musculus) (UniProt Q62424); assay: inhibitors of HoxA13-DNA binding, primary screen, biochemical, fluorescence polarization, labeled oligonucleotide (AID 1185); details: 15 min, higher = more signal, called active from +8 up or from −8 down
Sequence of Homeobox protein Hox-A13 (Mus musculus) (Q62424 whole entry, looked up): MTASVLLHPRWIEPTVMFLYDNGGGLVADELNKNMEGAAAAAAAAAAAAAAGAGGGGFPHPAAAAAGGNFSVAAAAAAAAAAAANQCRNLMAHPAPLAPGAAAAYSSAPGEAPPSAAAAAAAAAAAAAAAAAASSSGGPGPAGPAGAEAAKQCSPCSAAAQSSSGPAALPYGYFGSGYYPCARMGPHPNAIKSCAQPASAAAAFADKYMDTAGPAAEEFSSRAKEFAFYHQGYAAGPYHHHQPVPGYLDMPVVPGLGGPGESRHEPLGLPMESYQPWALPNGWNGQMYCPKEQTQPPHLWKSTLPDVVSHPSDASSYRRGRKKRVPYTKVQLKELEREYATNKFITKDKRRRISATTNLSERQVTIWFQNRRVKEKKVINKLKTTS

[14] = inhibitors of hydroxyurea-induced Chk1 phosphorylation, primary screen, imaging, HeLa, phospho-Chk1 antibody, percent positive cells (AID 1186); details: hydroxyurea-induced phospho-Chk1 immunofluorescence imaging, higher = more signal
[15] = inhibitors of hydroxyurea-induced Chk1 phosphorylation, primary screen, imaging, HeLa, phospho-Chk1 nuclear intensity (AID 1187); details: hydroxyurea-induced phospho-Chk1 immunofluorescence imaging, higher = more signal

## CC(C)C(=C=CC[C@H](O)c1cccc(OCCO)c1)C[C@H](O)c1cc(Cl)cc(Cl)c1O
[1]
  z-score: 0.84
[2]
  z-score: -4.38 (inactive)
[3]
  z-score: 0.0849 (inactive)
[4]
  composite z-score: -0.0151 (inactive)
[5]
  z-score: 0.33 (inactive)
[6]
  z-score: 0.233 (inactive)
[7]
  z-score: 0.889 (inactive)
[8]
  z-score: 0.709 (inactive)
[9]
  z-score: 1.61
[10]
  composite z-score: -0.16
[11]
  composite z-score: -0.41 (inactive)
XIP peptide (Xip251-270)
  composite z-score: 0.594
[12]
  z-score: -0.487
[13]
  z-score: -4.22 (inactive)
[14]
  z-score: -0.568 (inactive)
[15]
  z-score: 0.228 (inactive)

## CN(C)CCCNC(=O)[C@@]1(c2ccc([N+](=O)[O-])cc2)CC(=O)N(CC23CC4CC(CC(C4)C2)C3)[C@@H]1c1ccc(CO)cc1I
[1]
  z-score: -6.51
[2]
  z-score: -16.9 (active)
[3]
  z-score: -9.05 (active)
[4]
  composite z-score: -0.173 (inactive)
[5]
  z-score: 0.277 (inactive)
[6]
  z-score: -20.9 (active)
[7]
  z-score: -1.46 (inactive)
[8]
  z-score: -2.96 (inactive)
[9]
  z-score: -6.63
[10]
  composite z-score: -0.0541
[11]
  composite z-score: 0.166 (inactive)
XIP peptide (Xip251-270)
  composite z-score: 0.86
[12]
  z-score: -2.16
[13]
  z-score: 8.34 (active)
[14]
  z-score: -0.449 (inactive)
[15]
  z-score: -0.766 (inactive)

## CCOC(=O)C[C@H]1[C@H](OC(=O)c2cc3ccccc3oc2=O)[C@@H](NC(=O)c2ccc(-c3ccccc3)cc2)c2cc(OCCCO)ccc2N1C(=O)c1ccc2ccccc2n1
[1]
  z-score: 0.867
[2]
  z-score: 0.753 (inactive)
[3]
  z-score: 0.389 (inactive)
[4]
  composite z-score: -0.0286 (inactive)
[5]
  z-score: -0.0218 (inactive)
[6]
  z-score: 1.54 (inactive)
[7]
  z-score: 0.97 (inactive)
[8]
  z-score: 0.211 (inactive)
[9]
  z-score: 0.0692
[10]
  composite z-score: 0.023
[11]
  composite z-score: 0.155 (inactive)
XIP peptide (Xip251-270)
  composite z-score: 0.339
[12]
  z-score: -0.949
[13]
  z-score: -2.27 (inactive)
[14]
  z-score: -0.359 (inactive)
[15]
  z-score: -0.583 (inactive)

## O=C1C2C=CC(C(O)c3ccccc3)N(Nc3ccccc3F)C2C(=O)N1c1ccccc1 (centres undefined)
[1]
  z-score: 0.688
[2]
  z-score: -1.64 (inactive)
[3]
  z-score: -1.07 (inactive)
[4]
  composite z-score: -0.104 (inactive)
[5]
  z-score: 0.629 (inactive)
[6]
  z-score: 0.0428 (inactive)
[7]
  z-score: -0.737 (inactive)
[8]
  z-score: 0.206 (inactive)
[9]
  z-score: 0.466
[10]
  composite z-score: 0.258
[11]
  composite z-score: 1.07 (inactive)
XIP peptide (Xip251-270)
  composite z-score: 0.726
[12]
  z-score: 0.199
[13]
  z-score: -3.79 (inactive)
[14]
  z-score: 0.237 (inactive)
[15]
  z-score: 0.0511 (inactive)

## COc1ccc(NC(=O)O[C@H]2[C@H](OC(=O)Nc3ccccc3)[C@@H](OC(=O)Nc3ccccc3)[C@@H](OC)O[C@@H]2CO)cc1
[1]
  z-score: -1.58
[2]
  z-score: 0.559 (inactive)
[3]
  z-score: -2.86 (inactive)
[4]
  composite z-score: 1.1 (inactive)
[5]
  z-score: 0.304 (inactive)
[6]
  z-score: 2.89 (inactive)
[7]
  z-score: 0.717 (inactive)
[8]
  z-score: -0.141 (inactive)
[9]
  z-score: -1.61
[10]
  composite z-score: 0.131
[11]
  composite z-score: 0.551 (inactive)
XIP peptide (Xip251-270)
  composite z-score: 0.925
[12]
  z-score: -2.47
[13]
  z-score: -6.22 (inactive)
[14]
  z-score: -0.454 (inactive)
[15]
  z-score: -0.429 (inactive)

## COC(=O)c1c(CC[C@@H](CO)NC(=O)N2CCC[C@H]2Cn2cc(Cc3ccccc3)nn2)oc(C(C)=O)c1C(=O)OC
[1]
  z-score: 0.448
[2]
  z-score: -1.36 (inactive)
[3]
  z-score: -0.362 (inactive)
[4]
  composite z-score: -0.378 (inactive)
[5]
  z-score: -1.27 (inactive)
[6]
  z-score: -0.245 (inactive)
[7]
  z-score: 0.745 (inactive)
[8]
  z-score: 0.312 (inactive)
[9]
  z-score: -0.394
[10]
  composite z-score: 0
[11]
  composite z-score: 2.25 (inactive)
XIP peptide (Xip251-270)
  composite z-score: 0.889
[12]
  z-score: -0.547
[13]
  z-score: -3.88 (inactive)
[14]
  z-score: -0.358 (inactive)
[15]
  z-score: -0.522 (inactive)

## O=C1N(Cc2ccccc2)Cc2ccccc2[C@@H]2OC(c3ccc(OCCCO)cc3)=N[C@]12CCS(=O)(=O)c1ccccc1
[1]
  z-score: -0.121
[2]
  z-score: 0.691 (inactive)
[3]
  z-score: -0.772 (inactive)
[4]
  composite z-score: 0.094 (inactive)
[5]
  z-score: 1.91 (inactive)
[6]
  z-score: 2.33 (inactive)
[7]
  z-score: 0.153 (inactive)
[8]
  z-score: -0.286 (inactive)
[9]
  z-score: -0.849
[10]
  composite z-score: -0.144
[11]
  composite z-score: 0.0667 (inactive)
XIP peptide (Xip251-270)
  composite z-score: 0.736
[12]
  z-score: -2.17
[13]
  z-score: 0.722 (inactive)
[14]
  z-score: -0.0608 (inactive)
[15]
  z-score: 0.268 (inactive)

## N#Cc1ccc(NN2C(C(O)c3ccc(F)cc3)C=CC3C(=O)N(c4ccccc4)C(=O)C32)cc1 (centres undefined)
[1]
  z-score: -0.587
[2]
  z-score: -0.0167 (inactive)
[3]
  z-score: -0.388 (inactive)
[4]
  composite z-score: 0.37 (inactive)
[5]
  z-score: 0.695 (inactive)
[6]
  z-score: 0.222 (inactive)
[7]
  z-score: -1.06 (inactive)
[8]
  z-score: -0.405 (inactive)
[9]
  z-score: -0.67
[10]
  composite z-score: 0.0651
[11]
  composite z-score: 0.536 (inactive)
XIP peptide (Xip251-270)
  composite z-score: 0.634
[12]
  z-score: -0.573
[13]
  z-score: -0.0009 (inactive)
[14]
  z-score: -0.0909 (inactive)
[15]
  z-score: -0.0009 (inactive)

## O=C(NCCCCCNC(=O)/C(Cc1ccccc1)=N/O)OCc1ccccc1
[1]
  z-score: 0.619
[2]
  z-score: -3.54 (inactive)
[3]
  z-score: 0.63 (inactive)
[4]
  composite z-score: -0.713 (inactive)
[5]
  z-score: 0.695 (inactive)
[6]
  z-score: -1.21 (inactive)
[7]
  z-score: 1.92 (inactive)
[8]
  z-score: 1.42 (inactive)
[9]
  z-score: 1.09
[10]
  composite z-score: -0.253
[11]
  composite z-score: -0.333 (inactive)
XIP peptide (Xip251-270)
  composite z-score: 0.132
[12]
  z-score: -1.94
[13]
  z-score: -4.08 (inactive)
[14]
  z-score: -0.466 (inactive)
[15]
  z-score: 0.238 (inactive)
